Assays:
Assay in all cases: difference in mean normalized H2B-mRuby nuclear fluorescence intensity relative to DMSO control (normalized intensity difference (DMSO = 0)); higher = stronger increase in transgene reporter fluorescence
Settings in all cases: 24 h
H1299 = tested on: H1299
Outline: (§1)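 Drug exposure lasted 24 h in cancer cell lines stably expressing H2B-mRuby2, with DMSO equalized. Imaging of unstained cells on a Leica DMI8 (excitation 541–551 nm, emission 565–605 nm) was followed by illumination correction and nucleus segmentation in CellProfiler with Sauvola adaptive thresholding. Reported here is the difference between treated and DMSO-treated cells in mean per-nucleus normalized H2B-mRuby intensity, drawn from about 3 repeats of 4 fields each.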

LN-18 = tested on: LN-18
Outline: as §1

SK-OV-3 = tested on: SK-OV-3
Outline: as §1

In the case of `CC[C@]1(O)C[C@H]2CN(CCc3c([nH]c4ccccc34)[C@@](C(=O)OC)(c3cc4c(cc3OC)N(C=O)[C@H]3[C@@](O)(C(=O)OC)[C@H](OC(C)=O)[C@]5(CC)C=CCN6CC[C@]43[C@@H]65)C2)C1` (concentration unit: nM), the difference (H1299; concentration: 2.5) is reported as -0.165, the difference (H1299; concentration: 10) is reported as -0.0783 and the difference (H1299; concentration: 25) is reported as -0.00792. For the same compound, the difference (H1299; concentration: 100) was -0.00267 and the difference (H1299; concentration: 250) was -0.0899.
`CO[C@H]1C[C@@H]2CC[C@@H](C)[C@@](O)(O2)C(=O)C(=O)N2CCCC[C@H]2C(=O)O[C@H]([C@H](C)C[C@@H]2CC[C@@H](O)[C@H](OC)C2)CC(=O)[C@H](C)/C=C(\C)[C@@H](O)[C@@H](OC)C(=O)[C@H](C)C[C@H](C)/C=C/C=C/C=C/1C` (concentration unit: nM) showed a difference (H1299; concentration: 2.5) of -0.0109, a difference (H1299; concentration: 10) of 0.177 and a difference (H1299; concentration: 25) of 0.0761. It also gave a difference (H1299; concentration: 50) of 0.0674 and a difference (H1299; concentration: 250) of 0.0406.
`COc1cc2nccc(Oc3ccc(NC(=O)C4(C(=O)Nc5ccc(F)cc5)CC4)cc3)c2cc1OC` (concentration unit: uM) gave a difference (H1299; concentration: 0.5) of 0.0394, a difference (H1299; concentration: 1) of -0.122 and a difference (H1299; concentration: 2.5) of -0.0701. The difference (H1299; concentration: 5) was 0.0398 and the difference (H1299; concentration: 10) was 0.0491.
With `COc1cccc2c1C(=O)c1c(O)c3c(c(O)c1C2=O)C[C@@](O)(C(=O)CO)C[C@@H]3O[C@H]1C[C@H](N)[C@H](O)[C@H](C)O1` (concentration unit: nM) the difference (H1299; concentration: 25) was 0.0124, the difference (H1299; concentration: 100) was 0.112 and the difference (H1299; concentration: 250) was 0.0484. For the same compound, the difference (H1299; concentration: 1000) was 0.0826, the difference (H1299; concentration: 2500) was 0.218 and the difference (LN-18; concentration: 25) was -0.017. The difference (LN-18; concentration: 100) was -0.0175, the difference (LN-18; concentration: 250) was 0.0434 and the difference (LN-18; concentration: 1000) was 0.361. For the same compound, the difference (LN-18; concentration: 2500) was 0.899, the difference (SK-OV-3; concentration: 25) was -0.00185 and the difference (SK-OV-3; concentration: 100) was 0.13. It also gave a difference (SK-OV-3; concentration: 250) of 0.133, a difference (SK-OV-3; concentration: 1000) of 0.252 and a difference (SK-OV-3; concentration: 2500) of 0.93.
For `CNC(=O)c1ccccc1Sc1ccc2c(/C=C/c3ccccn3)n[nH]c2c1` (concentration unit: uM), the difference (H1299; concentration: 1) was -0.0324, the difference (H1299; concentration: 2.5) was 0.0393 and the difference (H1299; concentration: 5) was 0.159. For the same compound, the difference (H1299; concentration: 10) was 0.14 and the difference (H1299; concentration: 20) was 0.156.
`C=CCn1c(=O)c2cnc(Nc3ccc(N4CCN(C)CC4)cc3)nc2n1-c1cccc(C(C)(C)O)n1` (concentration unit: uM) gave a difference (H1299; concentration: 0.1) of 0.0483, a difference (H1299; concentration: 0.5) of 0.108 and a difference (H1299; concentration: 1) of 0.027. The difference (H1299; concentration: 2.5) was -0.00187 and the difference (H1299; concentration: 5) was -0.0335.
Work on `CC(=O)c1c(C)c2cnc(Nc3ccc(N4CCNCC4)cn3)nc2n(C2CCCC2)c1=O` (concentration unit: uM) yielded a difference (H1299; concentration: 0.1) of -0.156, a difference (H1299; concentration: 0.5) of -0.266 and a difference (H1299; concentration: 1) of -0.19. For the same compound, the difference (H1299; concentration: 5) was -0.0957 and the difference (H1299; concentration: 10) was -0.0594.
Compound `COc1cc2ncnc(Nc3ccc(F)c(Cl)c3)c2cc1OCCCN1CCOCC1` (concentration unit: uM) has a difference (LN-18; concentration: 1) of 0.099, a difference (LN-18; concentration: 2.5) of 0.00859 and a difference (LN-18; concentration: 5) of 0.0147. It also gave a difference (LN-18; concentration: 10) of 0.0212, a difference (LN-18; concentration: 20) of 0.00315 and a difference (SK-OV-3; concentration: 1) of 0.00612. The difference (SK-OV-3; concentration: 2.5) was -0.00968, the difference (SK-OV-3; concentration: 5) was 0.0329 and the difference (SK-OV-3; concentration: 10) was 0.0831. The difference (SK-OV-3; concentration: 20) was 0.0836.
`O=C(NOC[C@H](O)CO)c1ccc(F)c(F)c1Nc1ccc(I)cc1F` (concentration unit: uM) showed a difference (H1299; concentration: 0.05) of -0.0791, a difference (H1299; concentration: 0.1) of -0.114 and a difference (H1299; concentration: 0.25) of -0.172. For the same compound, the difference (H1299; concentration: 1) was -0.174 and the difference (H1299; concentration: 5) was -0.199.
For `Nc1ncn([C@@H]2O[C@H](CO)[C@@H](O)[C@H]2O)c(=O)n1` (concentration unit: uM), the difference (LN-18; concentration: 1) was 0.03, the difference (LN-18; concentration: 2.5) was 0.0353 and the difference (LN-18; concentration: 5) was 0.0211. It also gave a difference (LN-18; concentration: 10) of 0.0474, a difference (LN-18; concentration: 20) of 0.00195 and a difference (SK-OV-3; concentration: 1) of 0.0139. The difference (SK-OV-3; concentration: 2.5) was -0.0364, the difference (SK-OV-3; concentration: 5) was 0.0517 and the difference (SK-OV-3; concentration: 10) was 0.126. It also gave a difference (SK-OV-3; concentration: 20) of 0.105.
`Cn1ncnc1[C@H]1c2n[nH]c(=O)c3cc(F)cc(c23)N[C@@H]1c1ccc(F)cc1` (concentration unit: uM) was tested, and the difference (H1299; concentration: 1) was 0.0403, the difference (H1299; concentration: 2.5) was -0.0275 and the difference (H1299; concentration: 5) was 0.00616. The difference (H1299; concentration: 10) was 0.00511 and the difference (H1299; concentration: 25) was 0.0863.
In the case of `O=C(/C=C/c1cccc(S(=O)(=O)Nc2ccccc2)c1)NO` (concentration unit: uM), the difference (H1299; concentration: 0.25) is reported as 0.186, the difference (H1299; concentration: 0.5) is reported as 0.231 and the difference (H1299; concentration: 1) is reported as 0.491. It also gave a difference (H1299; concentration: 2.5) of 0.854 and a difference (H1299; concentration: 5) of 1.19.
`COc1cc([C@@H]2c3cc4c(cc3[C@@H](O[C@@H]3O[C@@H]5CO[C@@H](C)O[C@H]5[C@H](O)[C@H]3O)[C@H]3COC(=O)[C@H]23)OCO4)cc(OC)c1O` (concentration unit: uM) was tested, and the difference (H1299; concentration: 0.5) was 0.147, the difference (H1299; concentration: 1) was 0.0921 and the difference (H1299; concentration: 2.5) was 0.108. The difference (H1299; concentration: 5) was 0.206, the difference (H1299; concentration: 10) was 0.153 and the difference (H1299; concentration: 20) was 0.189. For the same compound, the difference (LN-18; concentration: 1) was 0.0338, the difference (LN-18; concentration: 2.5) was 0.04 and the difference (LN-18; concentration: 5) was 0.0489. For the same compound, the difference (LN-18; concentration: 10) was 0.0688, the difference (LN-18; concentration: 20) was 0.0487 and the difference (SK-OV-3; concentration: 1) was 0.0528. It also gave a difference (SK-OV-3; concentration: 2.5) of 0.00327, a difference (SK-OV-3; concentration: 5) of 0.00917 and a difference (SK-OV-3; concentration: 10) of 0.159. For the same compound, the difference (SK-OV-3; concentration: 20) was 0.266.
With `COc1cc(Nc2ncc3c(n2)-c2ccc(Cl)cc2C(c2c(F)cccc2OC)=NC3)ccc1C(=O)O` (concentration unit: nM) the difference (H1299; concentration: 10) was -0.0235, the difference (H1299; concentration: 50) was -0.0295 and the difference (H1299; concentration: 250) was 0.00737. For the same compound, the difference (H1299; concentration: 500) was 0.159 and the difference (H1299; concentration: 1000) was 0.136.
With `Cc1nc(Nc2ncc(C(=O)Nc3c(C)cccc3Cl)s2)cc(N2CCN(CCO)CC2)n1` (concentration unit: nM) the difference (LN-18; concentration: 25) was 0.0292, the difference (LN-18; concentration: 100) was 0.0217 and the difference (LN-18; concentration: 250) was 0.0754. The difference (LN-18; concentration: 1000) was 0.0482, the difference (LN-18; concentration: 2500) was -0.0509 and the difference (SK-OV-3; concentration: 25) was 0.111. It also gave a difference (SK-OV-3; concentration: 100) of 0.606, a difference (SK-OV-3; concentration: 250) of 0.528 and a difference (SK-OV-3; concentration: 1000) of 0.636. It also gave a difference (SK-OV-3; concentration: 2500) of 0.551.
`CNC(=O)c1cc(Oc2ccc(NC(=O)Nc3ccc(Cl)c(C(F)(F)F)c3)cc2)ccn1` (concentration unit: uM) showed a difference (H1299; concentration: 1) of 0.0342, a difference (H1299; concentration: 2.5) of -0.0184 and a difference (H1299; concentration: 5) of -0.0837. The difference (H1299; concentration: 10) was -0.0051 and the difference (H1299; concentration: 25) was -0.155.
`Cc1[nH]c2ccccc2c1CCNCc1ccc(/C=C/C(=O)NO)cc1` (concentration unit: nM) was tested, and the difference (LN-18; concentration: 10) was 0.22, the difference (LN-18; concentration: 50) was 0.459 and the difference (LN-18; concentration: 100) was 0.491. The difference (LN-18; concentration: 250) was 0.528, the difference (LN-18; concentration: 500) was 0.494 and the difference (SK-OV-3; concentration: 10) was 0.269. It also gave a difference (SK-OV-3; concentration: 50) of 1.12, a difference (SK-OV-3; concentration: 100) of 1.16 and a difference (SK-OV-3; concentration: 250) of 1.1. The difference (SK-OV-3; concentration: 500) was 1.13.

— the supplement of paper PMC11026393
